Data reported in PubChem BioAssay (NCI).
The panel holds about 83,000 compounds, 20% with a hit somewhere; the sample as a whole holds those more often.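 Cells were grown in 96-well plates and exposed to the test compound at a single concentration for 48 hours; results are reported as percent growth, with values below 10 considered active.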 Values without a mark were called inactive. Active and inactive are the calls of the source.

What was measured:
Experiment in all cases: NCI-60 one-dose screen, 48 h (100 = growth as untreated, 0 = no growth, -100 = all killed)
Conditions in all cases: 10 µM unless noted
[1] = system: SK-MEL-2 melanoma
[2] = system: EKVX NSCLC
[3] = system: SN12C renal
[4] = system: UO-31 renal
[5] = system: TK-10 renal
[6] = system: ACHN renal
[7] = system: CAKI-1 renal
[8] = system: A498 renal
[9] = system: CCRF-CEM leukemia
[10] = system: MOLT-4 leukemia
[11] = system: SR leukemia
[12] = system: OVCAR-8 ovarian
[13] = system: OVCAR-5 ovarian
[14] = system: OVCAR-4 ovarian
[15] = system: SK-OV-3 ovarian
[16] = system: IGROV1 ovarian
[17] = system: OVCAR-3 ovarian
[18] = system: HS 578T breast
[19] = system: NCI/ADR-RES ovarian
[20] = system: RPMI-8226 leukemia

Structure (SMILES) | growth [1] | growth [2] | growth [3] | growth [4] | growth [5] | growth [6] | growth [7] | growth [8] | growth [9] | growth [10] | growth [11] | growth [12] | growth [13] | growth [14] | growth [15] | growth [16] | growth [17] | growth [18] | growth [19] | growth [20]
COc1ccc(OC)c(Nc2nnc(-c3ccc(Cl)cc3)o2)c1 | 96.9% | 82.5% | 90.1% | 51.8% | 36% | 30.8% | 65.3% | 96% | 108% | 88.5% | 79.7% | 85.5% | 82.4% | 10.5% | 90.7% | 81.1% | 31.8% | 51.4% | 71.9% | 
O=C(CSc1nnc2sc(Nc3cccc(Cl)c3)nn12)c1ccc(F)cc1 | 102% | 94.8% | 98.9% | 78.8% | 114% | 96% | 71.3% | 103% |  | 71.3% | 90.9% | 102% | 95.1% | 101% | 82.1% | 101% | 106% | 97.4% | 96.4% | 94.9%
O=C(/C=C/c1ccc(Br)cc1)c1ccc(-n2cc(CN3CCN(c4cc5c(cc4F)c(=O)c(C(=O)O)cn5C4CC4)CC3)nn2)cc1 | 97.2% | 90.7% | 44.9% | 65.7% | 91.4% | 93.7% | 64.4% | 57.4% |  | 67.7% | 16.6% | 79% | 99.5% | 91.4% | 78.4% | 74.2% | 95.9% | 83.6% | 102% | 34.2%
COc1ccc2nc(Cl)c(/C=C/C(=O)c3ccc(NC(=O)CSc4nnc(-c5ccc(Cl)c(Cl)c5)n4-c4ccccc4)cc3)cc2c1 | 87.6% | 93.2% | 88.2% | 79.3% | 100% | 103% | 77.6% | 87% |  | 86.4% | 98.6% | 92.1% | 102% | 103% | 91.4% | 76.3% | 105% | 89.3% | 102% | 62%
O=C1c2cccnc2C(=O)c2c1c(C(=O)OCCCN1CCCCC1)c1ccccn21 | -47.3% (active) | -15.6% (active) | -57.6% (active) | -19.5% (active) | -11.1% (active) | -55.2% (active) | -24% (active) | 11.1% | -17% (active) | -7.64% (active) | -15.8% (active) | -32% (active) | -19.2% (active) | -61.8% (active) | -40.6% (active) | -5% (active) | 0.168% (active) | -16% (active) | -13.3% (active) | 
CCOC(=O)C1=C(c2ccccc2)N=c2s/c(=C/c3ccc(Br)cc3)c(=O)n2C1c1ccc(O)cc1 (stereo not drawn) | 95.9% | 76.8% | 85.2% | 78.5% | 91.7% | 104% | 62.2% | 73.2% |  | 68% | 54.8% | 89.2% | 105% | 75.1% | 104% | 93.1% | 86.1% | 84.4% | 99.5% | 74.1%
Cc1c2cc[nH]c(=O)c2c(C)c2c1[nH]c1ccc(OC(=O)c3ccccc3)cc12 | 23.7% | 19.7% | 32.3% | 12.9% | 34% | -9.28% (active) | 29.1% | 61.2% | 29.4% | 6.99% (active) | 4.29% (active) | 28.4% | 53.1% | 62.5% | 8.11% (active) | 30.6% | 44.3% | 19.3% | 27.7% | 
O=C(O)c1cccc(N/C=C/C(=O)c2cc3cc(Br)ccc3oc2=O)c1 | 119% | 102% | 94.1% | 74.9% | 119% | 102% | 86.3% | 92.5% |  | 113% | 105% | 105% | 98.8% | 95.1% | 98.9% | 106% | 95.8% | 94.7% | 104% | 101%
Cc1ncc(C(=O)Nc2ccc(CN3CCN(C)CC3)c(C(F)(F)F)c2)cc1C#Cc1cnc(N)c2cnccc12 | -85.3% (active) | 21.5% | 11.7% | -30.1% (active) | -22.6% (active) | -21.6% (active) | -91.5% (active) | -90.5% (active) |  | 13% | -17.8% (active) | 15.4% | 12.5% | 40.7% | -30.9% (active) | -31.3% (active) | 31.2% | -16.6% (active) | 55.3% | 39.2%
COc1cccc(OC)c1Oc1c(-c2nc3ccccc3s2)c(C)nn1-c1ccccc1 | 90.6% | 71.9% | 82.6% | 49.5% | 94.7% | 72.8% | 44.9% | 82.3% | 62.9% | 51.2% | 6.99% (active) | 72.2% | 73.8% | 63.4% | 75.3% | 46.5% | 89.6% | 78.3% | 64.7% | 
Cn1c(=O)c2c(nc(NC3=NS(=O)(=O)c4ccccc43)n2Cc2ccccc2)n(C)c1=O | 99.7% | 91.5% | 93% | 81.2% | 143% | 97.5% | 83.7% | 60.4% |  | 106% | 108% | 99.5% | 99.6% | 103% | 97.5% | 95.5% | 110% | 96.5% | 103% | 103%
CCN1C(=O)N(CC)C2C1NN=c1s/c(=C\c3ccccc3Br)c(=O)n12 (stereo not drawn) | 51.1% | 47.7% | 24.8% | 36.2% | 70.9% | 26.1% | 24.7% | -1.67% (active) |  | 15.2% | 13.6% | 1.17% (active) | 28% | 49.7% | 38.1% | 16.9% | 2.96% (active) | 16.1% | 7.75% (active) | 15.5%
COc1ccc2c(c1)c(-c1nonc1-c1cn(C)c3ccc(OC)cc13)cn2C | 41.8% | 47.4% | 43.8% | 49% | 71.2% | 51.7% | 31.9% | 18.4% |  | 25.4% | 16.5% | 52.9% | 56.2% | 62% | 48.2% | 46.5% | 11.4% | 34.4% | 22.3% | 39.9%
Nc1ncnc2c1c(-c1ccc(Oc3ccccc3)cc1)nn2CC1SSCC1O (stereo not drawn) | 56.8% | 4.11% (active) | 49.1% | -3.62% (active) | 8.91% (active) | 25.9% | 42.5% | 27.8% |  | -33.3% (active) | -16.2% (active) | 67.7% | 81.4% | 67.4% | 44.3% | 15.6% | 11.9% | 66.7% | 77.5% | 38%
COc1ccc(C/C(C)=C(/c2ccc(OCCN3CCCCCC3)cc2)c2ccc(OC(=O)NCc3ccccc3)cc2)cc1 | 94.9% | 87.6% | 71.3% | 62.7% | 87.8% | 101% | 92.8% | 97.3% |  | 41.2% | -43.2% (active) | 92.4% | 91.5% | 76% | 95.3% | 93% | 75.1% | 75% | 86.8% | 52.8%
O=C1c2cc3c(cc2-c2c1c1ccc(Cl)cc1c(=O)n2C[C@H](O)CO)OCO3 | -9.57% (active) | 4.75% (active) | 10.1% | -85.6% (active) | 14.6% | -72.2% (active) | -35.3% (active) | -79.1% (active) | 9.33% (active) | -17.2% (active) | -2.7% (active) | 3.37% (active) | -7.3% (active) | 4.86% (active) | -2% (active) | 8% (active) | -17.3% (active) |  | 3.2% (active) | 
